A selection: hits, their analogues and other compounds. The true share with any hit is near 3.6%.
FAS TE block = FAS thioesterase domain inhibitors, primary screen, biochemical, fluorescence intensity, uHTS. Fatty acid synthase (Homo sapiens), P49327. recombinant FAS-TE, OMFH fluorogenic substrate, fluorescence endpoint. inhibition, % at 15 µM. 360,000 compounds, 0.67% hits. AID 602261, 2012;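 active = compounds whose normalised, plate-corrected inhibition of enzyme fluorescence in the single-dose primary screen is 50% or more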
CRFBP-R2 block = antagonists of CRF-BP/CRF-R2 complex, primary screen, cell-based, HEK293, calcium dye fluorescence, uHTS; CRF-induced calcium fluorescence; inhibition, % at 11.8 µM; 350,000 compounds, 0.59% hits; AID 588475, 2011;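 active = inhibition of the ligand-induced calcium signal above about 50% at the single tested concentration, limit read from the data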
NadD inh = inhibitors of S. aureus NadD, primary screen, biochemical, colorimetric, uHTS; AID 602399, 2012; 360,000 compounds, 0.78% hits; purified NadD enzyme, colorimetric absorbance read-out; inhibition, % at 20 µM; Nicotinate-nucleotide adenylyltransferase NadD (Staphylococcus aureus N315); in the data active = inhibition above about 26%
CendR NRP1 mod = modulators of CendR peptide binding to NRP-1, primary screen, biochemical, fluorescence polarization, uHTS; 360,000 compounds, 0.85% hits; FAM-RPARPAR peptide binding to NRP-1; inhibition, % at 25 µM; Neuropilin-1 (Homo sapiens), O14786;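 active = inhibition or corrected inhibition above about 18%, plus a signal ratio from 0.5 to 1.5, limit read from the data, passing the limit was not always enough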
Myeloid diff MLP = induction of myeloid progenitor differentiation, primary screen, cell-based, flow cytometry, MLPCN library; ER-HoxA9 myeloid progenitors, lysozyme-GFP differentiation; AID 624256, 2012; calls only at 10 µM; 360,000 compounds, 1% hits;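 active = normalized GFP-positive differentiation at or above the plate's own cutoff, the solvent-only control mean plus 3 SD; inconclusive = no clear call, values can overlap the other calls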;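 also: cells exposed to compound for four days before flow analysis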
A number is an active result; - = inactive; ? = inconclusive; . = no result shown; + = active, no number.

SMILES | FAS TE block | CRFBP-R2 block | NadD inh | CendR NRP1 mod | Myeloid diff MLP
COc1ccc(NC(=O)C(=O)NNC(=O)c2cccs2)c(OC)c1 | - | 75 | - | - | -
CC(C)(C)OC(=O)[C@H](CCCCN)NC(=O)c1nc[nH]c1C(=O)N[C@@H](CCCCN)C(=O)OC(C)(C)C | - | - | - | 21 | -
CN(C)c1ccc(P(=O)(OC2CCCCC2)C(O)c2ccncc2)cc1 (stereo not drawn) | - | - | - | - | -
COc1ccccc1Cc1c(-c2ccc(F)cc2)nc2cc(C)c(Br)c(C)n12 | - | . | - | - | -
C=C1CCC[C@]2(C)C[C@H]3OC(=O)C(CNC(C)(CO)CO)[C@H]3CC12 (stereo partly drawn) | - | 86.4 | - | - | -
O=C(CCN1C(=O)/C(=C\c2cccc(Br)c2)SC1=S)N1CCOCC1 | - | 63.8 | - | - | -
CCC1CCCCN1CCCNC(=O)c1ccc(CS(=O)(=O)Cc2ccc(Cl)cc2)o1 (stereo not drawn) | - | - | - | - | -
CCC1(c2ccc(OC)cc2)NC(=O)N(CC(=O)NC2CCCCC2C)C1=O (stereo not drawn) | - | - | - | 23 | -
CC(NCC(=O)Nc1ccccc1C(=O)NC1CC1)c1cccc(Cl)c1 (stereo not drawn) | - | 66.2 | - | - | -
O=C(CSc1cccc[n+]1[O-])Nc1cc2c(cc1Cl)C(=O)c1ccccc1C2=O | - | - | 34 | - | -
CCN1CCN(S(=O)(=O)c2ccc(Cl)c(C(=O)N(CCc3ccccc3)Cc3ccccc3)c2)CC1 | - | - | - | - | +
CCOC(=O)c1cccc(N2CC3CNC(=O)C2(C(=O)OC)N3C)c1 (stereo not drawn) | - | - | - | 20.9 | -
CN(Cc1ccccc1)C(=O)CN1CCN(C(c2ccccc2)c2ccccc2)CC1 | - | - | - | - | -
COc1ccccc1N1C(=O)[C@@H]2[C@H](C1=O)[C@H](C(=O)c1ccc(OC(C)=O)cc1)N1N=CC=C[C@@H]21 | . | - | . | . | .
O=C(O)c1ccccc1CSc1ccccn1 | - | - | - | 40 | -
OCCN1CCN(C(=S)Nc2ccc(Oc3ccccc3)cc2)CC1 | - | - | - | - | -
COc1cc(NC(=O)c2ccc([N+](=O)[O-])o2)ccc1NC(=O)c1cccs1 | - | - | - | - | +
Cc1ccc(-c2cc(C(=O)NCc3ccc4c(c3)OCO4)[nH]n2)c(O)c1C | - | - | - | - | -
CCCCCCCCNCCS(=O)(=O)NC1CCCCC1 | - | - | - | - | -
Cc1cc(C(F)(F)F)n(-c2nc(C(=O)N/N=C/c3ccc(F)cc3)cs2)n1 | - | 71 | - | - | -
CC(=O)c1ccc(NC(=O)C(C)OC(=O)c2ccc(Br)o2)cc1 (stereo not drawn) | - | 53.9 | - | - | -
CCOC(=O)c1ccc(N2CSC3=C(C#N)C(c4cccs4)CC(=O)N3C2)cc1 (stereo not drawn) | - | - | - | - | -
CCOC(=O)/C=c1\s/c(=C(\C#N)C(=O)NC)n(-c2ccccc2)c1=O | - | - | - | - | ?
Cc1csc(N(C(=O)c2ccc(S(=O)(=O)N(C)C)cc2)c2ccccc2)n1 | - | - | - | - | -
CN(CC(=O)NCCc1ccc(S(N)(=O)=O)cc1)S(=O)(=O)c1cccc2nsnc12 | - | - | - | - | +
SMILES | FAS TE block | CRFBP-R2 block | NadD inh | CendR NRP1 mod | Myeloid diff MLP
CCc1nc2c(OCc3ccc(F)cc3)cccn2c1N(C)C(=O)COc1ccccc1 | - | . | - | - | -
Oc1ccc(C[C@@H]2CNCCN2CCc2cc(C(F)(F)F)cc(C(F)(F)F)c2)cc1 | - | - | - | - | +
Cc1oc(-c2ccc(Cl)cc2)nc1CN1CCCC(C(=O)N2CCN(C(=O)c3ccco3)CC2)C1 (stereo not drawn) | - | - | - | - | +
O=C(/C=C/[C@H]1O[C@@H](n2cnc3c(NC(=O)c4ccccc4)ncnc32)[C@H](O)[C@@H]1O)NCc1ccco1 | - | . | - | 22 | -
CC(=O)NC1C(=O)N(CCc2ccccc2)c2ccc(Br)cc21 (stereo not drawn) | - | - | - | 35 | -
CCn1c(SCC(=O)N2CCCCC2)nc2c(c1=O)SCC2 | - | 51.7 | - | - | -
COc1ccccc1CNC(=O)CCc1nnc2ccc(NCCCN3CCCC3=O)nn12 | - | 99 | - | - | -
O=C(O)CCC(=O)OC1CC2CCC1C2 (stereo not drawn) | - | - | - | - | -
COc1ccc(C2N(c3ccc4c(c3)OCCO4)C(=O)C2(F)F)cc1OC (stereo not drawn) | - | - | - | - | -
CCCCNc1nc2sc3c(c2c(=O)n1-c1cccc(Cl)c1)CCN(C)C3 | - | - | - | - | ?
COc1cccc2c(=O)c3c([nH]c12)OC(C)(C)C3 | - | - | - | - | -
CCOC(=O)C1=CCN(S(=O)(=O)c2ccccc2Br)C1c1ccccc1 (stereo not drawn) | - | . | - | 25 | -
Cc1ccc(-c2nc(Nc3cccc(C)c3)sc2CC(=O)O)cc1 | - | - | - | - | -
C#CC1(O)CCC2C3CCc4cc(O)cc(C)c4C3CCC21C (stereo not drawn) | - | - | - | - | -
CCOC(=O)C1(CCOc2ccccc2)CCN(CC=C(C)C)CC1 | - | - | - | - | +
CC(C)(C)c1ccc(OCC(=O)NCCN2CCOCC2)cc1 | - | - | - | - | -
Cc1ccsc1CN(C)C(=O)C(NC(=O)c1cccc(S(=O)(=O)N2CCOCC2)c1)C(C)C (stereo not drawn) | - | - | - | - | -
COc1cccc(N2[C@@H](CC(C)=O)c3ccc(/C=C/C(C)=O)cc3S2(=O)=O)c1 | - | - | - | 22 | -
Cc1ccc2nc(/C(C#N)=C/c3ccc(-c4ccccc4C(=O)O)o3)[nH]c2c1 | - | - | - | - | -
Cc1nc(Cc2nnc(SC(C)C(=O)Nc3ccccc3)o2)cs1 (stereo not drawn) | - | - | - | - | -
Nc1[nH]n2c(=O)c3c(nc2c1N=Nc1ccc(Cl)cc1)CCCC3 | - | - | 32 | - | -
CCOC(=O)c1ccc(NC(=O)NNC(=O)CCc2ccc(OC)cc2)cc1 | - | - | - | - | +
CN(c1ccc(C(=O)N2CCCCC2)cc1)S(=O)(=O)c1cccs1 | - | - | - | - | .
CC(C)CNc1oc(-c2ccco2)nc1C#N | - | - | - | 22 | -
O=C(COC(=O)c1cccnc1Cl)NC1CCCCC1 | - | - | - | - | -
SMILES | FAS TE block | CRFBP-R2 block | NadD inh | CendR NRP1 mod | Myeloid diff MLP
COc1ccc2c(Cl)c(C(=O)N/N=C/c3ccc4c(c3)OCO4)sc2c1 | - | - | - | - | -
Cc1cccc(C)c1-n1nnnc1C(c1ccnc2ccccc12)N1CCN(CCN(C)C)CC1 (stereo not drawn) | - | . | - | - | -
CCN(CC(=O)Nc1ccccc1C(F)(F)F)C(=O)c1ccc2c(=O)n3c(nc2c1)CCC3 | - | - | - | - | +
C/C(O)=C(/C=Nc1ccccc1)C(=O)Nc1ccccc1 | - | - | - | - | -
N#Cc1ccc(-c2ccc(OCC(=O)NN=Cc3ccncc3)cc2)cc1 | - | - | - | - | -
Cc1cc(Nc2ccccc2)nc(NCc2ccccc2)n1 | - | - | - | - | -
O=C(Nc1ccc(F)cc1)N[C@H]1CC[C@H](CCNS(=O)(=O)c2cccc(Cl)c2)O[C@@H]1CO | . | . | . | - | -
